Test [1] in a line: NCI Yeast Anticancer Drug Screen. Data for the rad50 strain (AID 155).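 Also: 0% = growth of vehicle-only cultures of the same strain.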 Particulars: S. cerevisiae rad50 strain growth inhibition; at 50.0 µM; active compounds read high. Put shortly: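 Cells are treated with compound, grown, and their growth is then scored against vehicle-only cultures of the same repair-deficient yeast strain.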
The nature of test [2]: NCI Yeast Anticancer Drug Screen. Data for the mec2-1 strain (AID 157). The conditions noted are these: S. cerevisiae mec2-1 strain, at 50.0 µM, active compounds read high. Put shortly:
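Growth inhibition is read against vehicle-treated controls after compound exposure of the mec2-1 yeast strain, which is defective in DNA damage repair or cell cycle control.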

Test [3] is described as follows: NCI Yeast Anticancer Drug Screen. Data for the sgs1 mgt1 strain (AID 161).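 Also: 0% = growth of cultures given vehicle only.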 Particulars: S. cerevisiae sgs1 mgt1 strain, at 50.0 µM, active compounds read high. Put shortly: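 Percent growth inhibition was derived by comparing compound-exposed mutant yeast with vehicle-exposed cultures. The strain carries alterations in DNA damage repair.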
A short description of test [4]: NCI Yeast Anticancer Drug Screen. Data for the cln2 rad14 strain (AID 165).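 Also: 0% = growth equal to vehicle treated cultures.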 The conditions noted are these: S. cerevisiae cln2 rad14 strain, at 50.0 µM, active compounds read high. Put shortly:
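Growth inhibition, relative to vehicle-treated controls, is the read-out. The test organism is a yeast strain with defined genetic alterations, cln2 rad14.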

Test [5] is described as follows: NCI Yeast Anticancer Drug Screen. Data for the bub3 strain (AID 167). The conditions noted are these: S. cerevisiae bub3 mutant strain, at 50.0 µM, active compounds read high. Put shortly: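 Part of a panel of yeast mutants defective in DNA damage repair or cell cycle regulation. Each strain is grown with compound, and inhibition is calculated relative to solvent-treated cultures.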

A short description of test [6]: NCI Yeast Anticancer Drug Screen. Data for the mlh1 rad18 strain (AID 175). Particulars: S. cerevisiae mlh1 rad18 strain growth inhibition; at 50.0 µM; active compounds read high. In outline:
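Cells of a genetically altered yeast strain, deficient in DNA damage repair, were treated with compound. Their growth was then compared with that of vehicle-treated cultures to give inhibition.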

About 79,000 compounds went through this panel and 15% of them were active in at least one assay; those are over-represented in the sample as a whole. A number with no mark means an inactive call. The source made the active and inactive calls. Rule as the data show it: active = growth inhibition above about 70%; inactive = the rest. Where a SMILES comes first, the peptide text is derived from it. [ ]: non-standard residue; d: D form. The star is where a group is joined. ξ: configuration not given here. ξF = NC(Cc1ccccc1)C(=O)O; Cbz = O=C(OCc1ccccc1)*

As to `Nc1ncnc2c1nnn2C1CCC(CP(=O)(O)O)C1` (configuration not stated), the growth inhibition in test [1] was 8.05%; in test [2], 4.45%; in test [3] it was -4.65%; in test [4], 17.9%; in test [5] it was 7.3%; in test [6], 21.6%.
On to `c1ccc(CCCCc2ccccc2)cc1`, for which the growth inhibition in test [1] was 25.1%; in test [2] it was 3.2%; in test [3], 14.1%; in test [4], 6.4%; in test [5], 3.35%; in test [6] it was 11.4%.
With `Cc1cc2c(c(C(=O)NCC(=O)O)c1)Oc1c(cc(C)cc1C(=O)NCC(=O)O)S2`, the growth inhibition was -17% in test [1]; 20.1% in test [2]; -4.95% in test [3]; 14.8% in test [4]; -29.9% in test [5]; 20.9% in test [6].
As to `O=C(O)c1ccc(O)c([N+](=O)[O-])c1`, the growth inhibition is 8.2% in test [1]; -33.5% in test [2]; 6.5% in test [3]; 9% in test [4]; 6.85% in test [5]; 27.2% in test [6].
For the molecule `O=c1c2ccccc2nc(-c2ccccc2Cl)n1/N=C/c1ccc(Cl)cc1Cl`, the growth inhibition was -1.1% in test [1]; 5.3% in test [2]; 2.1% in test [3]; -3.75% in test [4]; -3.5% in test [5]; 6.1% in test [6].
With `CC(=O)c1sc2c(c1OC(=O)c1ccco1)c(=O)n(-c1ccccc1)c(=S)n2-c1ccccc1`, the growth inhibition in test [1] is 20.8%; in test [2], 18.2%; in test [3] it was 23.7%; in test [4], 25.6%; in test [5] it was 6.85%; in test [6], 33.9%.
Regarding `Cc1ccc(S(=O)(=O)N2c3ccccc3[C@H]3CCC=C[C@H]32)cc1`, the growth inhibition in test [1] was -13.2%; in test [2], 17.8%; in test [3], -19.4%; in test [4], -20.6%; in test [5] it was 30.6%; in test [6], -15.4%.
Take `N[C@@H]1c2c(Br)sc(N3CCOCC3)c2C(=O)[C@@H]1O`: the growth inhibition in test [1] is 10.8%; in test [2], -10.4%; in test [3], 4.1%; in test [4] it was -18.6%; in test [5], 5.4%; in test [6] it was -31.6%.
Regarding `O=C1CCN(Cc2ccco2)C(=O)N1`, the growth inhibition in test [1] is 1%; in test [2] it was -12.3%; in test [3] it was 10.9%; in test [4], -41%; in test [5] it was -5.7%; in test [6] it was 10.2%.
With `CCCCC1CCC(=O)NC1=O` (configuration not stated), the growth inhibition is 4.25% in test [1]; 29.6% in test [2]; 5.8% in test [3]; 5.2% in test [4]; 14.7% in test [5]; 1.9% in test [6].
With `Cc1cc(OC(=O)c2ccccc2)cc(C)c1OC(=O)c1ccccc1`, the growth inhibition is 10% in test [1]; 2.9% in test [2]; 0.1% in test [3]; -6.15% in test [4]; 7.15% in test [5]; -6.7% in test [6].
In the case of `CCOC(=O)CNC(=O)C(Cc1ccccc1)NC(=O)OCc1ccccc1` (configuration not stated) (Cbz-[ξF]-Gly-OEt), the growth inhibition is -16.2% in test [1]; -19.1% in test [2]; 4.55% in test [3]; -4.75% in test [4]; -3.6% in test [5]; -9% in test [6].
For the molecule `CC1(C)CC(=O)C2=C(C1)NC(=S)C(C#N)C2c1ccccc1` (configuration not stated), the growth inhibition in test [1] was 10.2%; in test [2], -4%; in test [3], 14.7%; in test [4] it was 9.55%; in test [5], 21.1%; in test [6], 30.2%.
In the case of `N#CCc1c(Cl)ccc(Cl)c1Cl`, the growth inhibition is 37% in test [1]; 45.6% in test [2]; 44.6% in test [3]; 3.9% in test [4]; 58.8% in test [5]; 39.5% in test [6].
Consider `CCC(Oc1ccc(OC)c2c1C(=O)CCC2)C(=O)O` (configuration not stated), for which the growth inhibition in test [1] was 5.95%; in test [2], 1%; in test [3], -18.9%; in test [4], 11.4%; in test [5] it was -0.85%; in test [6], 7.55%.
In the case of `COC(=O)C(N)C(C)(C)S` (configuration not stated), the growth inhibition in test [1] is -9.9%; in test [2], -2.75%; in test [3] it was -3.65%; in test [4] it was -10%; in test [5], 6.85%; in test [6], 2.5%.
In the case of `O=C(O)c1cc2cc(Br)ccc2c(Br)c1O`, the growth inhibition in test [1] was -3.75%; in test [2], -25.7%; in test [3] it was -8%; in test [4] it was -71.3%; in test [5], -24.2%; in test [6], -3.85%.
For `CCOC(=O)NC(=O)c1cn(CCCOC(=O)CCCCCCCCCCC(=O)OCCCn2cc(C(=O)NC(=O)OCC)c(=O)n(C)c2=O)c(=O)n(C)c1=O`, the growth inhibition in test [1] is -22.3%; in test [2], 8.3%; in test [3], -24.6%; in test [4], 15.3%; in test [5], -2.35%; in test [6], -19.4%.
For `CC(C)CNC(=O)c1ccccc1`, the growth inhibition in test [1] is 0.45%; in test [2], 5.1%; in test [3] it was -1.6%; in test [4], -3.2%; in test [5] it was 0.5%; in test [6], -4.65%.
For `CCC(CC)CC1CCCCC1=O` (configuration not stated), the growth inhibition in test [1] was 1.3%; in test [2], -5.25%; in test [3], -6.25%; in test [4], 3.75%; in test [5] it was -20.6%; in test [6], -7.65%.
On to `Brc1ccc(CN(Cc2ccccc2)Cc2ccccc2)cc1`, for which the growth inhibition was -13.3% in test [1]; -8.3% in test [2]; 1.55% in test [3]; -10.4% in test [4]; 10.7% in test [5]; 4.75% in test [6].
For `O=[N+]([O-])c1ccc2[nH]ccc2c1`, the growth inhibition in test [1] is 8.75%; in test [2], -4.25%; in test [3] it was -2.7%; in test [4], 10.7%; in test [5], 3.6%; in test [6], 7.5%.
Take `CC(C)(C)OC(=O)CC(c1ccccc1)c1ccccc1`: the growth inhibition in test [1] was -11.5%; in test [2], -9.4%; in test [3], -8.7%; in test [4] it was -41.5%; in test [5], 49.1%; in test [6] it was -21.9%.
`Nc1cc2c(cc1Br)-c1ccc(Br)cc1C2=O`: the growth inhibition in test [1] is -6.65%; in test [2] it was -6.65%; in test [3], -0.7%; in test [4], -30.2%; in test [5], 21.4%; in test [6] it was -5.25%.
As for `NCCCCCCNCc1cccc2ccccc12`, the growth inhibition in test [1] is -9.85%; in test [2], -13.1%; in test [3], -9.7%; in test [4], 6.05%; in test [5], -10.3%; in test [6], -31.4%.
For the molecule `CN(CCO)CCN1c2ccccc2Sc2ccccc21`, the growth inhibition is -12.7% in test [1]; -26.3% in test [2]; -10.2% in test [3]; -13.9% in test [4]; -5.8% in test [5]; -0.65% in test [6].
As for `CCOC(=O)C1=CNC(C(=O)OCC)C1c1cccn1-c1ccc(Cl)cc1[N+](=O)[O-]` (configuration not stated), the growth inhibition in test [1] was 8.6%; in test [2] it was 16.8%; in test [3], 10.8%; in test [4], 29%; in test [5], 3.8%; in test [6] it was 40.8%.
As to `O=C(O)c1cc2ccccc2c2cc3ccccc3cc12`, the growth inhibition in test [1] was 28.6%; in test [2], 39%; in test [3], 26.6%; in test [4], 57.3%; in test [5] it was 33.2%; in test [6], 70.8% (active).
Take `COC(=O)C(=O)c1c(C(=O)OC)nc2nnc(N)n2c1-c1ccc(O)c(OC)c1`: the growth inhibition in test [1] is 0.5%; in test [2] it was -11.9%; in test [3], -2.65%; in test [4], -31.8%; in test [5] it was 16.5%; in test [6] it was -9.9%.
`CCCCS(=O)(=O)CCCC`: the growth inhibition in test [1] was 18.5%; in test [2] it was 0.9%; in test [3], -10.2%; in test [4], 0.6%; in test [5], -1.3%; in test [6] it was 22.9%.
`Cc1ncc(CO)c(/C=N/NC(N)=S)c1O`: the growth inhibition in test [1] was 3.3%; in test [2], -13.9%; in test [3], 3.7%; in test [4] it was -34.9%; in test [5] it was 0.05%; in test [6] it was 13.6%.
On to `CS(=O)CC(=N\N)/C(CS(C)=O)=N/N` (configuration not stated), for which the growth inhibition in test [1] was -60%; in test [2], -20.8%; in test [3] it was -19.7%; in test [4], -21.4%; in test [5], -1.15%; in test [6] it was -5.75%.
Regarding `Cc1c(N=Nc2cccc(F)c2)c(-c2ccccc2)nn1C(=S)S`, the growth inhibition in test [1] was 20.2%; in test [2], 5.25%; in test [3] it was 11.7%; in test [4], 15.9%; in test [5], 26.8%; in test [6], 16.7%.
For the molecule `CN(C)CCCOCCn1c2c(c3ccccc31)CCCC2`, the growth inhibition is 19.2% in test [1]; -1.2% in test [2]; 12.9% in test [3]; -2.95% in test [4]; 15.8% in test [5]; -89.5% in test [6].
Consider `S=C1SCN(C(c2ccccc2)c2ccccc2)CN1C(c1ccccc1)c1ccccc1`, for which the growth inhibition in test [1] is 12.2%; in test [2] it was 22.2%; in test [3] it was 9.4%; in test [4], -20.1%; in test [5], -4.75%; in test [6], 28.2%.
As to `O=S(=O)(O)C1=CC(=N/Cl)/C=CC/1=N\Cl`, the growth inhibition is -25.8% in test [1]; -23.8% in test [2]; -14.6% in test [3]; -4.15% in test [4]; -42% in test [5]; -25.2% in test [6].
As to `O=C(Cn1ccc(=O)[nH]c1=O)Nc1ccc(C(=O)O)c(O)c1`, the growth inhibition was 0.45% in test [1]; -43.1% in test [2]; -24.9% in test [3]; -45.8% in test [4]; -31.4% in test [5]; 0.55% in test [6].

These data come from PubChem BioAssay (NCI).
